Test results published in PubChem BioAssay (NCI).
Where “and” joins values, the source holds several entries; their conditions need not be identical. Equal entries are not always repeated. About 83,000 compounds went through this panel and 20% of them were active in at least one assay; those are over-represented in the sample as a whole.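 A percent growth of 40 corresponds to 60% growth inhibition; 0 means no net growth; -100 means all cells died. Active threshold: below 10.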 Calls of active or inactive are those of the source.

test system: M14 melanoma; experiment: NCI-60 one-dose screen, 48 h (100 = growth as untreated, 0 = no growth, -100 = all killed); conditions: 10 µM
Experimental: Growth inhibition of the M14 human tumor cell line is measured as a screen for anti-cancer activity. Cells are grown in 96 well plates and exposed to the test compound for 48 hours. Compounds are tested at a single concentration, which is 10^-5 M for most compounds. The reported endpoint is percent growth (GI% or GIPRCNT), where numbers from 0 - 100% represent growth inhibition, and numbers from -100% - 0 represent cell death. For example, a value of 40 represents 60% growth inhibition. A value of 0 means no net growth occurred over the course of the experiment. A value of -40 indicates 40% of cells at the beginning of the experiment died by the end of the experiment. A value of -100 means all cells are dead at the end of the experiment.
NCI-60 Human Tumor Cell Lines Screen was performed using the standard one-dose NCI protocol, which is described in more detail at https://dtp.cancer.gov/discovery_development/nci-60/default.htm.
Compounds with GIPRCNT values below 10 were considered active. Activity score was based on GIPRCNT using the following formula: […]
Score is 0 for GIPRCNT values of 100 or above, 50 for GIPRCNT values of 0, and 100 for GIPRCNT values of -100.

| Structure (SMILES) | growth |
| --- | --- |
| O=c1ccn2c(n1)OC1CC2OC1COC(c1ccccc1)(c1ccccc1)c1ccccc1 (stereo not given) | 112% (inactive) |
| CS/C(=C\c1ccc(C(=O)c2ccc(C)cc2)n1C)S(C)=O (stereo not given) | 103% (inactive) |

same assay, conditions: 10 µM unless noted

| Structure (SMILES) | growth |
| --- | --- |
| N#Cc1c[nH]n2ccnc12 | 94.9% (inactive) |
| COc1ccc(/C=C/C(=O)O)cc1OC | 101% (inactive) and 106% (inactive) |
| O=C1c2ccccc2CN1c1ccccc1 | 100% (inactive) |
| Cc1ccc(N)cc1S(=O)(=O)O | 105% (inactive) and 101% (inactive) |
| CC(=O)Nc1ccc(OC(C)=O)cc1 | 0.268% (active) and 103% (inactive) |
| Cc1cnc(N)s1 | 91.9% (inactive) |
| CC(C)(C)C1CCC(=NO)CC1 (stereo not given) | 100% (inactive) |
| CCOC(=O)c1csc(N)n1 | 118% (inactive) and 98.3% (inactive) |
| CCCCCCCCCCCCCCCCC(=O)O | 104% (inactive) |
| Cc1cc(Cl)nc(Nc2ccccc2)n1 | 97.6% (inactive) |
| CC(=O)c1cc2ccccc2o1 | 99.5% (inactive) |
| OC1CCCN(Cc2ccccc2)C1 (stereo not given) | 98.7% (inactive) |
| NCCSSC/C=C\CSSCCN | 96.9% (inactive) |
| Cn1c(-c2ccccc2)cc(=O)cc1-c1ccccc1 | 97.7% (inactive) |
| OC(CC(c1ccccc1)c1cccc2ccccc12)(c1ccccc1)c1ccccc1 (stereo not given) | 72.1% (inactive) and 77.2% (inactive) |
| CCOC(=O)C1=CC(=O)CC(C)(C)O1 | 99.6% (inactive) and 112% (inactive) |
| CCN(C)c1ccccc1 | 100% (inactive) |
| OCCCc1ccccc1 | 100% (inactive) |

| Structure (SMILES) | growth |
| --- | --- |
| CCOC(=O)c1ccc(N2C(=O)C(Cl)(c3ccccc3)C2c2ccco2)cc1 (stereo not given) | 98.7% (inactive) |
| S=c1nn[nH]n1C1CCCCC1 | 100% (inactive) |
| COc1cc2c(cc1O)C(=O)CCCC2 | 97.2% (inactive) |
| CC(C)(C)OC(=O)NCCc1ccc(N)cc1 | 104% (inactive) |
| O=C(NC(=O)c1ccc(F)c(Cl)c1)NC1CC1 | 94.7% (inactive) and 109% (inactive) |
| CCN(CC)CCO/N=C1\CC(c2ccc(OC)c(OC)c2)Oc2ccccc21 (stereo not given) | 99.9% (inactive) |
| Clc1ccc(/C=C/c2ccc3ccccc3n2)cc1 | 81% (inactive) and 75.3% (inactive) |
| N=C(N)N1CCc2ccccc2C1 | 93.2% (inactive) and 108% (inactive) |
| Nc1nc(=S)c2[nH]cnc2[nH]1 | 5.54% (active) |
| N#Cc1ccc(/C=C/C(=O)c2ccccc2)cc1 | 98.6% (inactive) and 102% (inactive) |
| CC(=O)c1cccc(OC(=O)c2ccccc2)c1 | 93.1% (inactive) |
| CCN(CC)CCNC(=O)c1ccc(NCN2C(=O)NC(c3ccccc3)(c3ccccc3)C2=O)cc1 | 105% (inactive) and 96.3% (inactive) |
| OCc1cccc(F)c1 | 94.9% (inactive) |
| O=C(N=C1C(=O)C2(CCCCC2)C2(N=C(c3ccccc3)OC2=O)C12CCCCC2)c1ccccc1 (stereo not given) | 78% (inactive) |
| CC(C)=NOC(C)C(=O)O (stereo not given) | 94.4% (inactive) |
| Cc1nc(Nc2ccc(Cl)cc2)c2cnn(-c3ccccc3)c2n1 | 100% (inactive) |
| COc1ccc(C(=O)C(O)c2ccc(OC)cc2)cc1 (stereo not given) | 101% (inactive) and 99.9% (inactive) |
| O=S(=O)(O)c1ccc2cc(O)ccc2c1 | 103% (inactive) |

same assay, conditions: 100 µM

| Structure (SMILES) | growth |
| --- | --- |
| O=c1ccn2c(n1)OC1CC2OC1COC(c1ccccc1)(c1ccccc1)c1ccccc1 (stereo not given) | 46.1% (inactive) |
| CS/C(=C\c1ccc(C(=O)c2ccc(C)cc2)n1C)S(C)=O (stereo not given) | 69% (inactive) |
